The panel holds about 83,000 compounds, 20% with a hit somewhere; the sample as a whole holds those more often.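 Values shown are percent growth following 48 h exposure of cells in 96-well plates to a single concentration of compound; below 10 was considered active.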 The source made the active and inactive calls.
Experiments:
Assay in all cases: NCI-60 one-dose screen, 48 h (100 = growth as untreated, 0 = no growth, -100 = all killed)
HCT-15 colon = conditions: 10 µM unless noted
HT29 colon = conditions: 10 µM unless noted
SNB-75 CNS = conditions: 10 µM unless noted
SNB-19 CNS = conditions: 10 µM unless noted
U251 CNS = conditions: 10 µM unless noted
PC-3 prostate = conditions: 10 µM unless noted
SK-MEL-5 melanoma = conditions: 10 µM unless noted
UACC-62 melanoma = conditions: 10 µM unless noted
LOX IMVI melanoma = conditions: 10 µM unless noted
SK-MEL-2 melanoma = conditions: 10 µM unless noted
SN12C renal = conditions: 10 µM unless noted
UO-31 renal = conditions: 10 µM unless noted
TK-10 renal = conditions: 10 µM unless noted
ACHN renal = conditions: 10 µM unless noted
A498 renal = conditions: 10 µM
CCRF-CEM leukemia = conditions: 10 µM unless noted
SK-MEL-28 melanoma = conditions: 10 µM unless noted
EKVX NSCLC = conditions: 10 µM unless noted
CAKI-1 renal = conditions: 10 µM unless noted
HL-60(TB) leukemia = conditions: 10 µM unless noted

Measured: growth

COc1cc(/C=C\c2cc(OC)c(OC)c(OC)c2)cc(N/C=C\C(=O)c2cc(OC)c(OC)c(OC)c2)c1OC
active: HT29 colon 3.93% | SNB-75 CNS -6.67% | SK-MEL-5 melanoma 5.18% | A498 renal -12.4% | CCRF-CEM leukemia 8.89%
inactive: HCT-15 colon 19.6% | SNB-19 CNS 43.4% | U251 CNS 31% | PC-3 prostate 21.1% | UACC-62 melanoma 16.8% | LOX IMVI melanoma 28.6% | SK-MEL-2 melanoma 15.9% | SN12C renal 36.9% | UO-31 renal 22.3% | TK-10 renal 55.1% | ACHN renal 28.9%

CC(=O)O[C@H]1C(=O)[C@@]2(C)[C@H]([C@H](OC(=O)c3ccccc3)[C@]3(O)C[C@H](OC(=O)[C@H](OC(=O)OC[C@@H]4COC(C)(C)O4)[C@@H](NC(=O)c4ccccc4)c4ccccc4)C(C)=C1C3(C)C)[C@]1(OC(C)=O)CO[C@@H]1C[C@@H]2O
inactive: SNB-19 CNS 12.7% | U251 CNS 17% | PC-3 prostate 22.1% | SK-MEL-5 melanoma 22% | UACC-62 melanoma 24.2% | SK-MEL-28 melanoma 52% | SK-MEL-2 melanoma 24.3% | EKVX NSCLC 29.1% | SN12C renal 27% | UO-31 renal 34.1% | TK-10 renal 26% | ACHN renal 36.2% | CAKI-1 renal 27.4% | A498 renal 13.4% | CCRF-CEM leukemia 17.8%
active: HCT-15 colon 3.91% | HT29 colon -2.35% | SNB-75 CNS -15.6% | HL-60(TB) leukemia 4.01%

CC(=O)O[C@H]1C(=O)[C@@]2(C)[C@H]([C@H](OC(=O)c3ccccc3)[C@]3(O)C[C@H](OC(=O)[C@H](OC(=O)OC[C@H]4COC(C)(C)O4)[C@@H](NC(=O)c4ccccc4)c4ccccc4)C(C)=C1C3(C)C)[C@]1(OC(C)=O)CO[C@@H]1C[C@@H]2O
active: HCT-15 colon 5.28% | HT29 colon 2.46% | SNB-75 CNS -20.5% | HL-60(TB) leukemia 3.13%
inactive: SNB-19 CNS 11.9% | U251 CNS 15.9% | PC-3 prostate 21% | SK-MEL-5 melanoma 18.2% | UACC-62 melanoma 21.7% | SK-MEL-28 melanoma 49.7% | SK-MEL-2 melanoma 14.3% | EKVX NSCLC 27.1% | SN12C renal 22.5% | UO-31 renal 33.8% | TK-10 renal 25.6% | ACHN renal 34.5% | CAKI-1 renal 20.7% | A498 renal 21.1% | CCRF-CEM leukemia 17%

C=CCCCN=C=S
inactive: HCT-15 colon 55.4% | HT29 colon 37.4% | SNB-75 CNS 64.2% | SNB-19 CNS 84.2% | U251 CNS 79.5% | PC-3 prostate 87% | SK-MEL-5 melanoma 95.1% | UACC-62 melanoma 63.4% | SK-MEL-28 melanoma 83.2% | SK-MEL-2 melanoma 56% | EKVX NSCLC 92.7% | SN12C renal 60.1% | UO-31 renal 70% | TK-10 renal 69.1% | ACHN renal 77.9% | CAKI-1 renal 83.3% | CCRF-CEM leukemia 50.1%

COC(=O)[C@@H](C)C[C@H](Cc1ccccc1)NC(=O)c1nc([C@@H](C[C@H](C(C)C)N(C)C(=O)[C@@H](NC(=O)[C@H]2CC(=O)CCN2C)C(C)C)OC(C)=O)sc1C(C)C
inactive: SNB-75 CNS 15.7% | SNB-19 CNS 21.2% | U251 CNS 12.1% | PC-3 prostate 24.3% | UACC-62 melanoma 36.4% | SK-MEL-28 melanoma 51.8% | EKVX NSCLC 30% | SN12C renal 17.5% | UO-31 renal 29.6% | TK-10 renal 46.5% | ACHN renal 21.9% | CAKI-1 renal 34.6%
active: HCT-15 colon 8.84% | HT29 colon -9.41% | SK-MEL-5 melanoma -14.3% | SK-MEL-2 melanoma 5.7% | HL-60(TB) leukemia -36.7% | CCRF-CEM leukemia 9.87%

ClCCN(CCCl)c1ccc(-n2cnc3c(Cl)ncnc32)cc1
active: HCT-15 colon -26.7% | SK-MEL-28 melanoma -10.5% | UO-31 renal -85.9% | ACHN renal -82.1% | CAKI-1 renal -88.2% | HL-60(TB) leukemia -9.68%
inactive: HT29 colon 12.7% | SNB-75 CNS 26.1% | SNB-19 CNS 79.2% | U251 CNS 32.8% | PC-3 prostate 64.1% | SK-MEL-5 melanoma 86.3% | UACC-62 melanoma 31.5% | SK-MEL-2 melanoma 69% | EKVX NSCLC 28.7% | SN12C renal 47.8% | TK-10 renal 84.7% | A498 renal 95.2% | CCRF-CEM leukemia 13.1%

COc1ccc(N(CC(=O)NCCC[Te]c2ccccc2)C(=O)CNC(=O)OC(C)(C)C)cc1
inactive: HCT-15 colon 11.3% | SNB-75 CNS 57.9% | SNB-19 CNS 33% | U251 CNS 12.4% | SK-MEL-5 melanoma 41.4% | UACC-62 melanoma 89.2% | SK-MEL-28 melanoma 105% | SK-MEL-2 melanoma 80% | SN12C renal 18.7% | TK-10 renal 76.1% | ACHN renal 83.9% | CAKI-1 renal 70.4% | CCRF-CEM leukemia 14%
active: HT29 colon -36.8% | PC-3 prostate 8.59% | EKVX NSCLC -5.01% | UO-31 renal -3.8% | A498 renal -16% | HL-60(TB) leukemia 3.6%

C=C1C[C@](OC)([C@H](O)C(=O)N[C@@H](OC)[C@@H]2C[C@@H](O)C(C)(C)[C@@H](C[C@@H](COC)OC)O2)O[C@H](C)[C@@H]1C
active: HCT-15 colon -51.3% | HT29 colon -68.7% | SNB-75 CNS -100% | SNB-19 CNS -10.7% | U251 CNS -61.9% | PC-3 prostate -25.5% | SK-MEL-5 melanoma -100% | UACC-62 melanoma -92.5% | SK-MEL-28 melanoma -100% | SK-MEL-2 melanoma -64.8% | EKVX NSCLC -33.9% | SN12C renal -29.9% | UO-31 renal -61.7% | TK-10 renal -36% | ACHN renal -84.6% | CAKI-1 renal -39.7% | A498 renal -87.1% | HL-60(TB) leukemia -52% | CCRF-CEM leukemia -24.3%

CC(C)=CCc1c(O)c(C(=O)CC(C)C)c(O)c2c(-c3ccccc3)cc(=O)oc12
inactive: HCT-15 colon 30.3% | HT29 colon 66.5% | SNB-75 CNS 81.3% | SNB-19 CNS 42.1% | U251 CNS 41.3% | PC-3 prostate 19.6% | UACC-62 melanoma 12.2% | SK-MEL-28 melanoma 39.2% | SK-MEL-2 melanoma 40.5% | EKVX NSCLC 36.7% | SN12C renal 33.7% | UO-31 renal 44.9% | TK-10 renal 56.8% | ACHN renal 59.4% | CAKI-1 renal 52.4% | A498 renal 32.6% | HL-60(TB) leukemia 27.5% | CCRF-CEM leukemia 23.6%
active: SK-MEL-5 melanoma -41.3%

CNC(=O)Oc1ccc2c(c1)OCO2
inactive: HCT-15 colon 101% | HT29 colon 104% | SNB-75 CNS 98.6% | SNB-19 CNS 98.9% | U251 CNS 99% | PC-3 prostate 102% | SK-MEL-5 melanoma 101% | UACC-62 melanoma 99.4% | SK-MEL-28 melanoma 108% | SK-MEL-2 melanoma 98.2% | EKVX NSCLC 97.9% | SN12C renal 99.7% | UO-31 renal 98.1% | TK-10 renal 101% | ACHN renal 99.3% | CAKI-1 renal 100% | HL-60(TB) leukemia 94.3% | CCRF-CEM leukemia 111%

COC(=O)[C@H](Cc1c[nH]c2ccccc12)NC(=O)[C@@H](OC)[C@@H]1Cc2cc3cc(OC4CC(OC5CC(O)C(O)C(C)O5)C(O)C(C)O4)c(C)c(O)c3c(O)c2C(=O)[C@H]1OC1CC(OC2CC(OC3CC(C)(O)C(O)C(C)O3)C(O)C(C)O2)C(O)C(C)O1 (stereo partly specified)
active: HT29 colon 4.98% | SNB-75 CNS -88.5% | SNB-19 CNS 7.09% | U251 CNS 6.13% | PC-3 prostate -10.4% | SK-MEL-5 melanoma -72.1% | UACC-62 melanoma -52.7% | LOX IMVI melanoma -3.17% | SK-MEL-28 melanoma -27.9% | EKVX NSCLC 3.61% | UO-31 renal -6.63% | TK-10 renal 8.12% | ACHN renal 0.567% | A498 renal -52.8% | CCRF-CEM leukemia 5.66%
inactive: HCT-15 colon 15.9% | SN12C renal 10.6% | CAKI-1 renal 19.5%

CNC(=O)Oc1cccc(C(F)(F)F)c1
inactive: HCT-15 colon 117% | HT29 colon 108% | SNB-75 CNS 113% | SNB-19 CNS 103% | U251 CNS 114% | PC-3 prostate 104% | SK-MEL-5 melanoma 105% | UACC-62 melanoma 97.7% | SK-MEL-28 melanoma 105% | SK-MEL-2 melanoma 106% | EKVX NSCLC 139% | SN12C renal 93.7% | UO-31 renal 96.3% | TK-10 renal 105% | ACHN renal 114% | CAKI-1 renal 117% | A498 renal 106% | HL-60(TB) leukemia 114% | CCRF-CEM leukemia 90.6%

CN(C)C(=O)Oc1ccc(Br)cc1
inactive: HCT-15 colon 105% | HT29 colon 109% | SNB-75 CNS 89% | SNB-19 CNS 107% | U251 CNS 98.3% | PC-3 prostate 97.1% | SK-MEL-5 melanoma 98.8% | UACC-62 melanoma 113% | LOX IMVI melanoma 96.4% | SK-MEL-28 melanoma 104% | SN12C renal 106% | UO-31 renal 85.1% | TK-10 renal 99.8% | ACHN renal 109% | CAKI-1 renal 95.5% | A498 renal 117% | HL-60(TB) leukemia 102% | CCRF-CEM leukemia 89.7%

O=C(O)c1c(Cl)n(Cc2ccc(O)cc2)c2ccc(O)cc12
inactive: HCT-15 colon 118% | HT29 colon 110% | SNB-75 CNS 80.6% | SNB-19 CNS 106% | U251 CNS 106% | PC-3 prostate 72.4% | SK-MEL-5 melanoma 85.8% | LOX IMVI melanoma 98.8% | SK-MEL-28 melanoma 100% | SK-MEL-2 melanoma 81.6% | EKVX NSCLC 112% | SN12C renal 102% | UO-31 renal 61.1% | TK-10 renal 137% | ACHN renal 112% | CAKI-1 renal 95.2% | A498 renal 107% | HL-60(TB) leukemia 101% | CCRF-CEM leukemia 81.6%

CC[C@H](C)[C@H](NC(=O)C12C3C4C1C1C2C3C41NC(C)=O)C(=O)N(C)[C@H](C[C@@H](OC(C)=O)c1nc(C(=O)N[C@@H](Cc2ccccc2)C[C@H](C)C(=O)OC)cs1)C(C)C (stereo partly specified)
active: HT29 colon 4.53% | U251 CNS 9.8% | SK-MEL-5 melanoma -13.4% | A498 renal -10.4% | HL-60(TB) leukemia -13.3%
inactive: HCT-15 colon 24.8% | SNB-75 CNS 38.6% | SNB-19 CNS 56.1% | PC-3 prostate 11.3% | LOX IMVI melanoma 14.9% | SK-MEL-28 melanoma 59.6% | SK-MEL-2 melanoma 49.2% | EKVX NSCLC 38.6% | SN12C renal 25.6% | UO-31 renal 59.8% | TK-10 renal 62% | ACHN renal 36.6% | CAKI-1 renal 74.1% | CCRF-CEM leukemia 12.2%
